Reference: the supplement of paper PMC8387472
Where a name gives a salt, the structure may show the parent alone. ± gives the standard deviation of the averaged measurements.

system: mESC LDLR-Dup GFP reporter (SpCas9 MH-deletion repair); assay: fraction of GFP+ cells relative to DMSO control (fold change); higher = more MH-deletion repair to in-frame LDLR (or more editing); conditions: 2 µM; 7 days post-transfection

| SMILES | fraction of GFP+ cells |
| --- | --- |
| CCN1CCN(C(=O)Cc2ccc(Nc3ncc(F)c(Nc4ccc(C(=O)Nc5ccccc5Cl)cc4)n3)cc2)CC1 [Aurora A Inhibitor I] | 0.548 ± 0.13 |
| C/C=C(\C)C(=O)N[C@@H](c1ccccc1)[C@@H](O)C(=O)O[C@H]1C[C@@]2(O)[C@@H](OC(=O)c3ccccc3)[C@@H]3[C@]4(OC(C)=O)CO[C@@H]4C[C@H](O)[C@@]3(C)C(=O)[C@H](OC(C)=O)C(=C1C)C2(C)C [Cephalomannine] | 1.54 ± 0.41 |
| C/C(O)=C(\C#N)C(=O)Nc1cc(Br)ccc1Br | 1.04 ± 0.32 |
| Cc1cc(SCc2sc(-c3ccc(C(F)(F)F)c(F)c3)nc2C)ccc1OCC(=O)O | 1.72 ± 0.64 |
| CN1CCN(c2ccc([N+](=O)[O-])c3no[n+]([O-])c23)CC1 | 1.37 ± 0.088 |
| CCn1cc(C(=O)O)c(=O)c2cc3c(cc21)OCO3 [Oxolinic acid] | 0.941 ± 0.23 |
| C[C@H]1CCC/C=C/[C@@H]2C[C@H](O)C[C@H]2[C@H](O)/C=C/C(=O)O1 [Brefeldin A] | 0.627 ± 0.22 |
| COc1ccc2c(c1)[nH]c1c(C)nccc12 [harmine hydrochloride] | 1.1 ± 0.11 |
| NC(=O)c1cc(N2CC2)c([N+](=O)[O-])cc1[N+](=O)[O-] | 1.43 ± 0.66 |
| COC[C@H]1OC(=O)c2coc3c2[C@@]1(C)C1=C(C3=O)[C@@H]2CCC(=O)[C@@]2(C)C[C@H]1OC(C)=O [Wortmannin] | 0.685 ± 0.098 |
| O=C(O)CCCc1ccc(N(CCCl)CCCl)cc1 [Chloroambucil] | 2.44 ± 0.046 |
| Cn1c(CCCC(=O)O)nc2cc(N(CCCl)CCCl)ccc21 [Bendamustine HCl] | 1.26 ± 0.33 |
| O=P1(NCCCl)OCCCN1CCCl (stereo not given) [Ifosfamide] | 1.11 ± 0.34 |
| COc1ccc2c(c1)/C(=C/c1cnc[nH]1)C(=O)N2 | 1.29 ± 0.051 |
| O=P1(N(CCCl)CCCl)NCCCO1 (stereo not given) [Cyclophosphamide Monohydrate] | 1.78 ± 0.27 |
